Among the test systems are PRKCQ; PRKD1; PRKD2; PRKD3; PRKG1; PRKG2; PRKX; PRP4; QSK; RAF1; RET; RIOK1; RIOK2; RIOK3; RIPK1; RIPK2; RIPK4; RIPK5.
What all share (conditions): concentration: 1 μM, replicates: in singlicate; n = 1
Another assay deals with T1, PRKR.
T1 construct: gene EIF2AK2

The next assay deals with T2, PYK2.
T2 construct: gene PTK2B
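Also: KINOMEscan kinase panel screen.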

For `Cl.Oc1ccc(-c2nc(-c3ccccc3)[nH]c2-c2ccncc2)cc1` [SB-428218], the “%Inh” value in the assay with PRKCQ is listed as 0%; in the assay with PRKD1, 0%; in the assay with PRKD2, 9%; with PRKD3, 0%; in the assay with PRKG1, 12%; in the assay on PRKG2, 0%. Further, the “%Inh” value in the assay with PRKR was 0%; in the assay on PRKX it was 0%; in the assay on PRP4, 57%; in the assay on PYK2, 0%; in the assay with QSK, 0%; in the assay with RAF1 it was 61%. Also, the “%Inh” value in the assay on RET was determined as 26%; with RIOK1, 0%; with RIOK2 it was 0%; with RIOK3, 0%; with RIPK1 it was 0%; in the assay on RIPK2, 22%. In addition, the “%Inh” value in the assay on RIPK4 is on record as 14%; with RIPK5, 0%.
Regarding `Cc1c(O)cccc1Nc1ccnc2ccc(C(F)(F)F)cc12.Cl` [GW466413], the “%Inh” value with PRKCQ worked out at 0%; with PRKD1, 0%; with PRKD2 it was 0%; with PRKD3 it was 0%; with PRKG1 it was 5%; in the assay on PRKG2, 0%. The “%Inh” value with PRKR is listed as 0%; in the assay with PRKX it was 0%; in the assay on PRP4 it was 4%; in the assay with PYK2, 0%; in the assay with QSK it was 3%; in the assay on RAF1, 23%. Moreover, the “%Inh” value is given as 24% with RET; 34% with RIOK1; 2% in the assay on RIOK2; 0% in the assay with RIOK3; 3% with RIPK1; 21% with RIPK2. In addition, the “%Inh” value in the assay on RIPK4 and in the assay with RIPK5 was 0% throughout.
Take `COc1ccccc1CNC(=O)c1cc(C(=O)c2ccccc2C)c[nH]1` [GSK364507]: the “%Inh” value with PRKCQ amounted to 0%; with PRKD1, 9%; in the assay with PRKD2, 1%; in the assay on PRKD3, 5%; in the assay on PRKG1 it was 1%; with PRKG2, 2%. For the same compound, the “%Inh” value was found to be 0% in the assay on PRKR; 7% in the assay on PRKX; 23% with PRP4; 7% in the assay with PYK2; 8% in the assay with QSK; 25% in the assay with RAF1. Moreover, the “%Inh” value in the assay on RET is given as 14%; with RIOK1, 30%; in the assay on RIOK2, 0%; with RIOK3, 1%; in the assay on RIPK1, 0%; in the assay with RIPK2 it was 9%. In addition, the entries for the “%Inh” value with RIPK4 and in the assay on RIPK5 were 19% and 0%, respectively.
As to `COC(=O)c1c(-c2ccccc2)c2cc(OC)ccc2c(=O)n1Cc1ccccc1`, the “%Inh” value in the assay with PRKCQ turned out to be 15%; in the assay with PRKD1, 0%; with PRKD2, 16%; in the assay on PRKD3 it was 0%; in the assay with PRKG1 it was 0%; in the assay with PRKG2 it was 2%. The “%Inh” value with PRKR is 4%; in the assay on PRKX it was 4%; with PRP4, 7%; with PYK2 it was 6%; in the assay on QSK, 23%; with RAF1 it was 85%. Also, the “%Inh” value in the assay with RET is listed as 17%; in the assay with RIOK1 it was 0%; in the assay with RIOK2 it was 0%; in the assay with RIOK3, 0%; in the assay on RIPK1, 0%; with RIPK2 it was 0%. For the same compound, the entries for the “%Inh” value in the assay on RIPK4 and in the assay with RIPK5 were 4% and 24%, respectively.
As for `C[C@@H]1CCCCN1c1cc(-c2ccc3c(N)n[nH]c3c2)nc(N)n1` [GSK2258759], the “%Inh” value is on record as 0% in the assay with PRKCQ; 0% with PRKD1; 3% with PRKD2; 0% in the assay with PRKD3; 0% with PRKG1; 14% in the assay with PRKG2. The “%Inh” value in the assay on PRKR amounted to 21%; in the assay with PRKX, 15%; in the assay with PRP4 it was 1%; in the assay with PYK2, 0%; in the assay with QSK, 0%; in the assay on RAF1, 3%. The “%Inh” value in the assay with RET came to 6%; in the assay with RIOK1, 47%; with RIOK2, 1%; in the assay with RIOK3, 19%; in the assay with RIPK1, 0%; in the assay with RIPK2 it was 11%. Also, the “%Inh” value in the assay with RIPK4 was found to be 20%; with RIPK5, 0%.
In the case of `Cc1ccc(NC(=O)Nc2cccc(Cl)c2)cc1-c1ccc(C(=O)Nc2ccncc2)cc1` [GSK1398468], the “%Inh” value in the assay on PRKCQ was determined as 11%; with PRKD1 it was 0%; in the assay on PRKD2 it was 1%; in the assay with PRKD3, 22%; with PRKG1, 1%; with PRKG2 it was 0%. The “%Inh” value with PRKR was determined as 1%; in the assay with PRKX, 80%; in the assay on PRP4, 47%; in the assay on PYK2, 0%; with QSK, 0%; in the assay with RAF1, 91.4%. For the same compound, the “%Inh” value in the assay with RET is 1%; in the assay with RIOK1, 40%; in the assay with RIOK2 it was 0%; with RIOK3, 59%; in the assay with RIPK1 it was 5%; with RIPK2, 6%. Besides, the “%Inh” value in the assay with RIPK4 was 22%; in the assay with RIPK5, 0%.
For `COc1cccc(NC(=O)NC2CCN(c3ccnc(Nc4ccc(F)cc4)n3)C2)c1` (centres unmarked) [GSK1379721], the “%Inh” value in the assay with PRKCQ is 3%; in the assay on PRKD1, 0%; in the assay on PRKD2, 0%; in the assay with PRKD3, 19%; in the assay on PRKG1, 0%; with PRKG2, 0%. The “%Inh” value in the assay with PRKR amounted to 1%; with PRKX it was 21%; in the assay on PRP4 it was 47%; with PYK2, 0%; with QSK it was 3%; with RAF1, 3%. The “%Inh” value in the assay with RET came to 0%; with RIOK1, 16%; in the assay with RIOK2, 0%; in the assay with RIOK3, 13%; with RIPK1 it was 29%; with RIPK2 it was 2%. The “%Inh” value with RIPK4 was determined as 17%; with RIPK5 it was 18%.
Consider `Cl.NC(=O)c1cccc(Nc2nccc(Nc3ccc(Oc4cccc(Cl)c4)c(Cl)c3)n2)c1` [GW659008], for which the “%Inh” value in the assay on PRKCQ was determined as 0%; in the assay on PRKD1, 0%; in the assay on PRKD2, 6%; in the assay with PRKD3, 0%; in the assay with PRKG1, 0%; in the assay on PRKG2 it was 3%. Also, the “%Inh” value was 0% with PRKR; 15% in the assay on PRKX; 18% with PRP4; 15% in the assay with PYK2; 9% in the assay on QSK; 0% with RAF1. Further, the “%Inh” value in the assay with RET worked out at 3%; in the assay on RIOK1, 37%; in the assay on RIOK2 it was 21%; with RIOK3, 23%; with RIPK1 it was 27%; in the assay with RIPK2, 95.8%. Also, the “%Inh” value in the assay on RIPK4 turned out to be 72%; in the assay with RIPK5 it was 0%.
`O=S(=O)(c1ccc(-c2ccnc3[nH]ccc23)cc1)N1CCCC1` [GSK846226]: the “%Inh” value stood at 0% with PRKCQ; 0% with PRKD1; 3% in the assay with PRKD2; 0% in the assay with PRKD3; 36% with PRKG1; 14% with PRKG2. Besides, the “%Inh” value with PRKR was determined as 21%; with PRKX, 28%; in the assay on PRP4 it was 8%; with PYK2, 0%; in the assay on QSK, 0%; with RAF1, 0%. In addition, the “%Inh” value in the assay with RET is 7%; in the assay on RIOK1 it was 86%; with RIOK2, 85%; with RIOK3, 89%; in the assay on RIPK1, 8%; in the assay on RIPK2 it was 5%. Moreover, the “%Inh” value in the assay on RIPK4 was determined as 8%; in the assay on RIPK5 it was 16%.
For `CN1C(=O)C(Nc2ccc(Cl)c(C(=O)O)c2)=C(c2ccc(Cl)cc2)C1=O` [SB-404290], the “%Inh” value with PRKCQ stood at 77%; in the assay with PRKD1, 0%; with PRKD2, 6%; with PRKD3 it was 0%; in the assay with PRKG1, 13%; with PRKG2 it was 0%. Also, the “%Inh” value was 0% in the assay on PRKR; 0% in the assay on PRKX; 0% in the assay on PRP4; 5% with PYK2; 40% in the assay on QSK; 0% in the assay on RAF1. The “%Inh” value with RET was 0%; with RIOK1, 0%; with RIOK2, 0%; with RIOK3, 18%; in the assay with RIPK1 it was 0%; in the assay on RIPK2, 0%. Also, the “%Inh” value in the assay with RIPK4 came out at 18%; in the assay with RIPK5, 17%.

These data come from publication PMC5540273 (PLoS ONE, 2017).
